This passage reports growth results from PubChem BioAssay (NCI).

Each structure is given as a SMILES string. This is part of a sample that, as a whole, favours compounds with a hit. Of some 83,000 tested, about 20% had one in any assay.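 Plates (96-well) were seeded with cells, treated with compound at one concentration, and incubated for 48 hours before percent growth was determined.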 A number with no mark means an inactive call. The source made the active and inactive calls. Rule for the calls: active = growth percent below 10; inactive = the rest.

Among the test systems are RPMI-8226 leukemia; OVCAR-8 ovarian; OVCAR-5 ovarian; SK-OV-3 ovarian; IGROV1 ovarian; HS 578T breast; NCI/ADR-RES ovarian; T-47D breast; BT-549 breast; MDA-MB-435 melanoma; SW-620 colon; MCF7 breast; HCT-116 colon; HCC-2998 colon; KM12 colon; OVCAR-4 ovarian.
Holding throughout (test): NCI-60 one-dose screen, 48 h (100 = growth as untreated, 0 = no growth, -100 = all killed)
Common to all, as to conditions: 10 µM unless noted

Regarding `COc1ccc(/C(C)=C(\c2ccc(Cl)cc2)c2ccc(OCCN)cc2)cc1`, the growth in the test on RPMI-8226 leukemia is 67.1%; in the test on OVCAR-8 ovarian, 88.7%; with OVCAR-5 ovarian, 83.8%; in the test on SK-OV-3 ovarian, 131%; in the test on IGROV1 ovarian, 77.8%; with HS 578T breast, 89%. For the same compound, the growth with NCI/ADR-RES ovarian is 89.1%; in the test with T-47D breast, 95.2%; in the test with BT-549 breast, 91.7%; in the test with MDA-MB-435 melanoma it was 76.9%; with SW-620 colon it was 36.4%; in the test with MCF7 breast, 72.4%. Besides, the growth was 42.3% in the test with HCT-116 colon, 30.2% in the test on HCC-2998 colon and 78.2% in the test on KM12 colon.

Turning to `N#Cc1ccc(S(=O)(=O)Nc2ccc(-c3cnc(N)[nH]3)cc2)cc1`, the growth is 104% in the test with RPMI-8226 leukemia; 101% in the test on OVCAR-8 ovarian; 98.9% in the test with OVCAR-5 ovarian; 104% in the test on OVCAR-4 ovarian; 106% in the test with SK-OV-3 ovarian; 108% with IGROV1 ovarian. The growth was 98.3% with HS 578T breast; 102% with NCI/ADR-RES ovarian; 101% with T-47D breast; 107% in the test with BT-549 breast; 108% with MDA-MB-435 melanoma; 102% with SW-620 colon. The growth in the test with MCF7 breast is 90.7%; with HCT-116 colon it was 107%; in the test with KM12 colon it was 103%.

Consider `CCOC(=O)Nc1cccc(-n2cnc3cc(-c4ccc(O)cc4)ccc32)c1`, for which the growth in the test with RPMI-8226 leukemia is 20.2%; in the test on OVCAR-8 ovarian, 21.8%; in the test with OVCAR-5 ovarian, 41.1%; in the test on OVCAR-4 ovarian it was 56%; in the test on SK-OV-3 ovarian, 34%; with IGROV1 ovarian it was 32.3%. For the same compound, the growth in the test with HS 578T breast is 16%; with NCI/ADR-RES ovarian, 7.05% (active); in the test on BT-549 breast it was 39.3%; in the test with MDA-MB-435 melanoma it was -16% (active); in the test with SW-620 colon it was 25.5%; in the test with MCF7 breast, 18.2%. Also, the values for the growth in the test on HCT-116 colon, in the test with HCC-2998 colon and in the test with KM12 colon were 10.3%, 30.2% and 3.22% (active), respectively.

For `O=S(=O)(Nc1ccc(-n2cnc3cc(-c4ccc(O)cc4)ccc32)cc1)C1CC1`, the growth is 79.8% in the test with RPMI-8226 leukemia; 88.7% in the test on OVCAR-8 ovarian; 107% in the test on OVCAR-5 ovarian; 78.2% in the test with OVCAR-4 ovarian; 117% with SK-OV-3 ovarian; 86% in the test on IGROV1 ovarian. Also, the growth is 95% in the test on HS 578T breast; 94.2% in the test on NCI/ADR-RES ovarian; 72.9% with T-47D breast; 91.9% in the test with BT-549 breast; 87.7% with MDA-MB-435 melanoma; 102% with SW-620 colon. Moreover, the growth with MCF7 breast was 73.9%; in the test with HCT-116 colon, 92.7%; in the test on HCC-2998 colon, 103%; in the test with KM12 colon, 68.7%.

As to `C=CCn1c(SCC(=O)Nc2cccc(C(=O)/C=C/c3cc(OC)c(OC)c(OC)c3)c2)nc2ccccc2c1=O`, the growth was -9.52% (active) in the test on RPMI-8226 leukemia; -14.7% (active) with OVCAR-8 ovarian; 17.4% in the test with OVCAR-5 ovarian; 66.5% in the test with OVCAR-4 ovarian; 132% in the test with SK-OV-3 ovarian; 82% with HS 578T breast. The growth in the test with NCI/ADR-RES ovarian was 27.1%; in the test with T-47D breast it was 66.4%; in the test on BT-549 breast it was 75.9%; in the test with MDA-MB-435 melanoma, 21.7%; with SW-620 colon it was 3.18% (active); in the test with MCF7 breast, 18.2%. Also, the growth with HCT-116 colon is -26.4% (active); in the test with HCC-2998 colon, 82.5%; in the test with KM12 colon, 46.3%.

For `CCN1CCN(Cc2ccc(C(=O)Nc3nc4ccc(Oc5ccnc(C(=O)NC)c5)cc4s3)cc2C(F)(F)F)CC1`, the growth with RPMI-8226 leukemia is 26.4%; in the test on OVCAR-8 ovarian, 60.8%; in the test with OVCAR-5 ovarian it was 76.7%; in the test with SK-OV-3 ovarian it was 83.7%; in the test with IGROV1 ovarian, 70.3%; in the test with HS 578T breast, 51.9%. Besides, the growth in the test on NCI/ADR-RES ovarian was 67%; with T-47D breast, 18.7%; with BT-549 breast it was 45.3%; in the test with MDA-MB-435 melanoma, 46%; in the test with SW-620 colon it was -17.2% (active); with MCF7 breast, 16.3%. Further, the figures for the growth in the test with HCT-116 colon, in the test with HCC-2998 colon and with KM12 colon were 18%, 62.8% and 48.4%, respectively.

Regarding `COCCOc1ccc(-c2csc(NC(C)=O)n2)cc1NS(=O)(=O)c1cccc2c(N(C)C)cccc12`, the growth with RPMI-8226 leukemia was 69.6%; in the test with OVCAR-8 ovarian it was 97.6%; with OVCAR-5 ovarian it was 105%; in the test on OVCAR-4 ovarian, 86.8%; in the test on IGROV1 ovarian, 77.1%; in the test on HS 578T breast it was 88%. The growth was 84.4% in the test with NCI/ADR-RES ovarian; 67.7% in the test with T-47D breast; 105% in the test with BT-549 breast; 105% in the test with MDA-MB-435 melanoma; 111% in the test with SW-620 colon; 85% in the test with MCF7 breast. In addition, the figures for the growth in the test with HCT-116 colon, with HCC-2998 colon and in the test with KM12 colon were 88.2%, 113% and 97.1%, respectively.

Regarding `C/C(=C(/c1ccc(O)cc1)c1ccc(OCCN2CCCC2)cc1)c1ccc(Cl)cc1`, the growth in the test with RPMI-8226 leukemia was -4.71% (active); in the test with OVCAR-8 ovarian, 64.6%; with OVCAR-5 ovarian, 60.1%; in the test with SK-OV-3 ovarian, 76.7%; with IGROV1 ovarian, 55.4%; in the test on HS 578T breast it was 48.4%. In addition, the growth in the test on NCI/ADR-RES ovarian is 64.2%; in the test with T-47D breast, 24.9%; in the test on BT-549 breast, 89.6%; in the test with MDA-MB-435 melanoma it was 20%; in the test with SW-620 colon it was -57.1% (active); in the test on MCF7 breast, 5.58% (active). The growth with HCT-116 colon is 36.6%; in the test with HCC-2998 colon, 17.2%; in the test with KM12 colon it was 46.5%.

As for `C=CCn1c(SCC(=O)Nc2cccc(C(=O)/C=C/c3ccc(C)cc3)c2)nc2ccccc2c1=O`, the growth with RPMI-8226 leukemia is 27.1%; in the test on OVCAR-8 ovarian, 82.1%; in the test with OVCAR-5 ovarian it was 101%; in the test on SK-OV-3 ovarian, 113%; with IGROV1 ovarian, 95.8%; in the test on HS 578T breast, 101%. Further, the growth is 84.5% in the test on NCI/ADR-RES ovarian; 67.3% in the test with T-47D breast; 122% with BT-549 breast; 68.6% in the test on MDA-MB-435 melanoma; 67.5% with SW-620 colon; 26.5% in the test on MCF7 breast. Also, the growth was 13.7% with HCT-116 colon, 87.2% in the test on HCC-2998 colon and 74.5% in the test on KM12 colon.

On to `CCOC(=O)CC(=O)CSC1=NC2C(NN1)N(C)C(=O)N2C` (stereo not given), for which the growth with RPMI-8226 leukemia is 56%; in the test on OVCAR-8 ovarian, 66.8%; with OVCAR-5 ovarian, 88.6%; in the test on OVCAR-4 ovarian, 88.9%; in the test with SK-OV-3 ovarian it was 114%; in the test with IGROV1 ovarian, 91.2%. Besides, the growth was 94.4% in the test with HS 578T breast; 80.1% with NCI/ADR-RES ovarian; 31.8% with T-47D breast; 101% with BT-549 breast; 94.6% in the test on MDA-MB-435 melanoma; 75.8% with SW-620 colon. In addition, the growth with MCF7 breast is 10.9%; with HCT-116 colon, 9.01% (active); with KM12 colon it was 101%.

`COc1ccc(-c2cc(-c3cccc4ccccc34)n3c(n2)nc2ccccc23)cc1OC`: the growth in the test with RPMI-8226 leukemia is -18.4% (active); with OVCAR-8 ovarian it was 34.3%; in the test with OVCAR-5 ovarian, 52.2%; in the test with OVCAR-4 ovarian, 71.9%; in the test on IGROV1 ovarian, 52.3%; in the test with HS 578T breast, 46.3%. For the same compound, the growth with NCI/ADR-RES ovarian is 47.4%; in the test on T-47D breast it was 19.2%; in the test with BT-549 breast it was 34.6%; in the test with MDA-MB-435 melanoma, 47.3%; in the test with SW-620 colon, 29.8%; in the test on MCF7 breast, 15.4%. Also, the values for the growth in the test on HCT-116 colon, in the test on HCC-2998 colon and in the test on KM12 colon were 31.5%, 72% and 68.1%, respectively.

In the case of `Cc1ccc(C2CC(c3ccc(Nc4nc(NCCO)nc(Nc5ccc(Cl)cc5)n4)cc3)=Nc3c(N)nc(N)nc3N2)cc1` (stereo not given), the growth in the test on RPMI-8226 leukemia is -55.4% (active); with OVCAR-8 ovarian, -81% (active); with OVCAR-5 ovarian, -63.3% (active); with OVCAR-4 ovarian, -54.4% (active); in the test with SK-OV-3 ovarian it was 114%; in the test on HS 578T breast, 11.9%. For the same compound, the growth with NCI/ADR-RES ovarian is -39.8% (active); in the test with T-47D breast it was 60.1%; in the test on BT-549 breast, 80.7%; in the test on MDA-MB-435 melanoma it was -93.1% (active); in the test on SW-620 colon, -88.9% (active); in the test on MCF7 breast, -68.4% (active). Moreover, the growth is -97% (active) in the test on HCT-116 colon and -88% (active) in the test on KM12 colon.

Take `CS(=O)(=O)c1nccc(-c2c(-c3ccc(F)c(OCCc4ccccc4)c3)nc3sccn23)n1`: the growth with RPMI-8226 leukemia is 54.7%; in the test on OVCAR-8 ovarian, 87.5%; with OVCAR-5 ovarian it was 100%; in the test on OVCAR-4 ovarian it was 98.4%; in the test with SK-OV-3 ovarian, 121%; in the test with IGROV1 ovarian it was 59.3%. Besides, the growth was 113% in the test on HS 578T breast; 95.9% in the test with NCI/ADR-RES ovarian; -4.49% (active) in the test on T-47D breast; 104% in the test on BT-549 breast; 104% in the test on MDA-MB-435 melanoma; 103% in the test with SW-620 colon. Also, the growth with MCF7 breast was 4.77% (active); in the test on HCT-116 colon it was 92.5%; in the test with KM12 colon, 77.5%.
